A number with no mark means an inactive call.
Legend:
Assay in all cases: log2 ratio of Biotin-Ahx-Ub-VS probe labelling (fragment/DMSO); higher = less target engagement (more negative = stronger competition), active = hit call of the paper (q ≤ 0.05, log2 ratio ≤ -1)
Settings in all cases: compound concentration: 200 uM; treatment time: 3 h
UniProt O00507 = target: UniProt O00507
How it was run: (§1)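 Using Biotin-Ahx-Ub-VS at 0.5 µM final for 1 h, DUBs were labelled in HEK293T lysate (495 µg per sample) that had first been treated in triplicate with fragment at 200 µM or vehicle for 3 h. NeutrAvidin enrichment, LysC and trypsin digestion and diaPASEF LC-MS/MS followed. Spectronaut label-free quantities were global-median-normalised. Values are average log2 fragment/vehicle ratios by unpaired t-test, using proteins with ≥2 unique peptides.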

UniProt P51784 = target: UniProt P51784
Chain of UniProt P51784 (P51784 whole entry): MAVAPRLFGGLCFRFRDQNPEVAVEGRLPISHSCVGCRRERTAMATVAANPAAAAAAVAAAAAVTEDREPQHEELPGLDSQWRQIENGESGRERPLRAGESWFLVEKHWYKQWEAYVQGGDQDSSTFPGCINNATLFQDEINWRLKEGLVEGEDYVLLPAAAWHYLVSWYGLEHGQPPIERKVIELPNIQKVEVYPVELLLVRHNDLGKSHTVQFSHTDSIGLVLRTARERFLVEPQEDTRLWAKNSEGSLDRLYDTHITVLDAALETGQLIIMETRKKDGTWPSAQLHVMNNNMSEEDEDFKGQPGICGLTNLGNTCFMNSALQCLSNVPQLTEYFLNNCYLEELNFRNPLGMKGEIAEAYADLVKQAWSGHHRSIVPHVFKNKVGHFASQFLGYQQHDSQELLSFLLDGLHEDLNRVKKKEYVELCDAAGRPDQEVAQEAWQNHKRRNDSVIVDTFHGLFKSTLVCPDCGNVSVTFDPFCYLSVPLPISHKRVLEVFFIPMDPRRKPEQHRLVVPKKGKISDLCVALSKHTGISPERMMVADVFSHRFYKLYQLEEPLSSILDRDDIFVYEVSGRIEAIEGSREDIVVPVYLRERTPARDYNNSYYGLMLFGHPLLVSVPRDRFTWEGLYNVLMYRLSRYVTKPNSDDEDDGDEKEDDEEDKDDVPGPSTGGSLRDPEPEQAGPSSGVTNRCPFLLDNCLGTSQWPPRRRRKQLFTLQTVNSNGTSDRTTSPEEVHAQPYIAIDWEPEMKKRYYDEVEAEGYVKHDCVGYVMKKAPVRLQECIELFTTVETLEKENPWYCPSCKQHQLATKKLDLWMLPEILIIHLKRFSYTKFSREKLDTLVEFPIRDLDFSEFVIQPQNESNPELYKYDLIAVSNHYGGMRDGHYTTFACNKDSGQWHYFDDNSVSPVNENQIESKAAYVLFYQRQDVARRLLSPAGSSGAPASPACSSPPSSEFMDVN
How it was run: as §1

UniProt Q5T2D3 = target: T1, UniProt Q5T2D3
T1 sequence (whole entry): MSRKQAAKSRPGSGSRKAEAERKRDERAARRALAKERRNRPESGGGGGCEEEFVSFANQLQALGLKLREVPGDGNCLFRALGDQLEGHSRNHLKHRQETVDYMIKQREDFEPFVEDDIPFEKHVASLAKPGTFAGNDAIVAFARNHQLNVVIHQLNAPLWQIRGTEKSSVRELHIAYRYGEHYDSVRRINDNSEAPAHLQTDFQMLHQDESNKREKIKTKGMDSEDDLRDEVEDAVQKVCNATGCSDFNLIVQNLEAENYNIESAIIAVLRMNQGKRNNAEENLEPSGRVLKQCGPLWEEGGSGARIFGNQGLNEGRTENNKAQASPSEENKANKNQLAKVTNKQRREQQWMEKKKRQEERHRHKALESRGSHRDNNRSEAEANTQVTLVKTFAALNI
How it was run: as §1

UniProt Q8TE49 = target: T2, UniProt Q8TE49
T2 sequence (whole entry): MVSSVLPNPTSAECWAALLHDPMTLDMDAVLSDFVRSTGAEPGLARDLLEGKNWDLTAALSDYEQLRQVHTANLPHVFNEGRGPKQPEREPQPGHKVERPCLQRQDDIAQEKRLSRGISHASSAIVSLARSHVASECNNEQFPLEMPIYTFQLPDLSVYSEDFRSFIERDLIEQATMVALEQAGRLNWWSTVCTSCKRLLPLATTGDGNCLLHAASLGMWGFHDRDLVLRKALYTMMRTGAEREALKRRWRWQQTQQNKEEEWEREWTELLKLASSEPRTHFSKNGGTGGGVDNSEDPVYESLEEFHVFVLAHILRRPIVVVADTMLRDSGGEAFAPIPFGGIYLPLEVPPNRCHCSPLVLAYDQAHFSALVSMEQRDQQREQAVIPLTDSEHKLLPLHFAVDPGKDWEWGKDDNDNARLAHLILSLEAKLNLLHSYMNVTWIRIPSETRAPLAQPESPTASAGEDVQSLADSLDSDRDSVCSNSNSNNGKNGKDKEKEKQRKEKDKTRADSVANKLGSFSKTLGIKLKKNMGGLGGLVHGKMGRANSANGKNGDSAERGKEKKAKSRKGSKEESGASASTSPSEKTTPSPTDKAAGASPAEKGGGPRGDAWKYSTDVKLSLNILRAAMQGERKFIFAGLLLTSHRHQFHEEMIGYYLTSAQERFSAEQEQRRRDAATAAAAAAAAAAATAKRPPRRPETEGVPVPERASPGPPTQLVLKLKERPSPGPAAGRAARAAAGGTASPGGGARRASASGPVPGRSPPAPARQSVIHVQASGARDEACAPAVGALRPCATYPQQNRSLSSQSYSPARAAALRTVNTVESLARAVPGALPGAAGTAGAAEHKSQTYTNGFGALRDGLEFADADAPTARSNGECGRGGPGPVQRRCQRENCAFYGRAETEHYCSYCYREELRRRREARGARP
How it was run: as §1

UniProt Q9P2H5 = target: T3, UniProt Q9P2H5
T3 sequence (whole entry): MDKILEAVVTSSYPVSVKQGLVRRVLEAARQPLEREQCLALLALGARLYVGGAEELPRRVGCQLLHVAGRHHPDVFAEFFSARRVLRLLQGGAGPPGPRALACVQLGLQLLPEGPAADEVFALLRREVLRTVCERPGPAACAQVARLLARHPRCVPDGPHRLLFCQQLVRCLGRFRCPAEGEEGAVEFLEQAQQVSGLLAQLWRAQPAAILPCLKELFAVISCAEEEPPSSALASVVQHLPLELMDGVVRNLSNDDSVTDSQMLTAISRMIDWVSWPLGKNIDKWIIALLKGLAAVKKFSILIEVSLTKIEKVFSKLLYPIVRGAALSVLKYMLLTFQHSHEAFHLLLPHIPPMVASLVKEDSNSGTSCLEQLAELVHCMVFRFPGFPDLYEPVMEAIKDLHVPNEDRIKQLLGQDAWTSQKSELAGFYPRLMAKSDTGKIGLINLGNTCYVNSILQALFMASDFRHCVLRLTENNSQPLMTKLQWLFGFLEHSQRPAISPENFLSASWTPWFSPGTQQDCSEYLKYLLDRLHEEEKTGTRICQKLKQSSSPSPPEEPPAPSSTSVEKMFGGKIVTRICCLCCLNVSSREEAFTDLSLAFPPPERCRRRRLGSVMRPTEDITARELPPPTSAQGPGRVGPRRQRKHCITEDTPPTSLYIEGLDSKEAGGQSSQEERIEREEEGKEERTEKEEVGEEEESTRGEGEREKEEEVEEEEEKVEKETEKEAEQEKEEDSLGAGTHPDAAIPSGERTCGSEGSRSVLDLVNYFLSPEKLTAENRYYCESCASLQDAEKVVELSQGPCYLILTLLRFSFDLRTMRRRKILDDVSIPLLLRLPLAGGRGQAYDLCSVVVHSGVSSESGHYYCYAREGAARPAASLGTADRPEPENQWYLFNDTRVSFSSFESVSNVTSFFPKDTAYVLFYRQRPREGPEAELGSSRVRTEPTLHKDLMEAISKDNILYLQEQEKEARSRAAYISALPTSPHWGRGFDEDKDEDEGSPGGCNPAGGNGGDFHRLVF
How it was run: as §1

UniProt Q9UGI0 = target: T4, UniProt Q9UGI0
T4 sequence (whole entry): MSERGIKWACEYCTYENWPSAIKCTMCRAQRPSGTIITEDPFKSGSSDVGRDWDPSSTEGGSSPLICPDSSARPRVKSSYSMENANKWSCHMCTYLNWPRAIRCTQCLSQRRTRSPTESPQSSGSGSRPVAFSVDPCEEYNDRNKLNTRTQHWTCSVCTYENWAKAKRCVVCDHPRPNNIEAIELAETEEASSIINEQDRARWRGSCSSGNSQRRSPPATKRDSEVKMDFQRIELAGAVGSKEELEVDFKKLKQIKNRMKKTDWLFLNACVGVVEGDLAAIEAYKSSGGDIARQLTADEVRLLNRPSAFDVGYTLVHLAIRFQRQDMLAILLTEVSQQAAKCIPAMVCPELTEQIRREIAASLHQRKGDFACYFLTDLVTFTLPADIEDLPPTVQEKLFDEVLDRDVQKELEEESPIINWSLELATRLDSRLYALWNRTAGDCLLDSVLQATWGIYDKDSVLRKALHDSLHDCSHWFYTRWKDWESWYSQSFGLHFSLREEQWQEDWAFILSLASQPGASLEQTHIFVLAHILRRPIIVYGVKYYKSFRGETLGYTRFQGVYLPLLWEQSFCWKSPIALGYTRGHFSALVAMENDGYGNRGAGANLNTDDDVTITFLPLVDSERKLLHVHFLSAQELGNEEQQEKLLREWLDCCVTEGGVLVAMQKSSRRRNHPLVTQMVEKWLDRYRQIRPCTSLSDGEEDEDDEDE
How it was run: as §1

YOD1 = target: T5, YOD1 (UniProt Q5VVQ6)
T5 sequence (whole entry): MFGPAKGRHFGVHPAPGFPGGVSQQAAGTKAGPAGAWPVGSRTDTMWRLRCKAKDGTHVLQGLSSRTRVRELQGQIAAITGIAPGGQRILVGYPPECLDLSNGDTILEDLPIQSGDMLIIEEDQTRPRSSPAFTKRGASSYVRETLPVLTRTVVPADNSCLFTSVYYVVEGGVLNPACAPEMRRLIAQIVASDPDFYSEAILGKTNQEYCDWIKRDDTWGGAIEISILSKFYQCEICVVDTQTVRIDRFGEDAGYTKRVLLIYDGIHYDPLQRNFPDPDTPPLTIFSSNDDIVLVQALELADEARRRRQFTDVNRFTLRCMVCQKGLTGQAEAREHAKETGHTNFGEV
How it was run: as §1

Chain of UniProt O00507 (O00507 whole entry, the tested form may be a part): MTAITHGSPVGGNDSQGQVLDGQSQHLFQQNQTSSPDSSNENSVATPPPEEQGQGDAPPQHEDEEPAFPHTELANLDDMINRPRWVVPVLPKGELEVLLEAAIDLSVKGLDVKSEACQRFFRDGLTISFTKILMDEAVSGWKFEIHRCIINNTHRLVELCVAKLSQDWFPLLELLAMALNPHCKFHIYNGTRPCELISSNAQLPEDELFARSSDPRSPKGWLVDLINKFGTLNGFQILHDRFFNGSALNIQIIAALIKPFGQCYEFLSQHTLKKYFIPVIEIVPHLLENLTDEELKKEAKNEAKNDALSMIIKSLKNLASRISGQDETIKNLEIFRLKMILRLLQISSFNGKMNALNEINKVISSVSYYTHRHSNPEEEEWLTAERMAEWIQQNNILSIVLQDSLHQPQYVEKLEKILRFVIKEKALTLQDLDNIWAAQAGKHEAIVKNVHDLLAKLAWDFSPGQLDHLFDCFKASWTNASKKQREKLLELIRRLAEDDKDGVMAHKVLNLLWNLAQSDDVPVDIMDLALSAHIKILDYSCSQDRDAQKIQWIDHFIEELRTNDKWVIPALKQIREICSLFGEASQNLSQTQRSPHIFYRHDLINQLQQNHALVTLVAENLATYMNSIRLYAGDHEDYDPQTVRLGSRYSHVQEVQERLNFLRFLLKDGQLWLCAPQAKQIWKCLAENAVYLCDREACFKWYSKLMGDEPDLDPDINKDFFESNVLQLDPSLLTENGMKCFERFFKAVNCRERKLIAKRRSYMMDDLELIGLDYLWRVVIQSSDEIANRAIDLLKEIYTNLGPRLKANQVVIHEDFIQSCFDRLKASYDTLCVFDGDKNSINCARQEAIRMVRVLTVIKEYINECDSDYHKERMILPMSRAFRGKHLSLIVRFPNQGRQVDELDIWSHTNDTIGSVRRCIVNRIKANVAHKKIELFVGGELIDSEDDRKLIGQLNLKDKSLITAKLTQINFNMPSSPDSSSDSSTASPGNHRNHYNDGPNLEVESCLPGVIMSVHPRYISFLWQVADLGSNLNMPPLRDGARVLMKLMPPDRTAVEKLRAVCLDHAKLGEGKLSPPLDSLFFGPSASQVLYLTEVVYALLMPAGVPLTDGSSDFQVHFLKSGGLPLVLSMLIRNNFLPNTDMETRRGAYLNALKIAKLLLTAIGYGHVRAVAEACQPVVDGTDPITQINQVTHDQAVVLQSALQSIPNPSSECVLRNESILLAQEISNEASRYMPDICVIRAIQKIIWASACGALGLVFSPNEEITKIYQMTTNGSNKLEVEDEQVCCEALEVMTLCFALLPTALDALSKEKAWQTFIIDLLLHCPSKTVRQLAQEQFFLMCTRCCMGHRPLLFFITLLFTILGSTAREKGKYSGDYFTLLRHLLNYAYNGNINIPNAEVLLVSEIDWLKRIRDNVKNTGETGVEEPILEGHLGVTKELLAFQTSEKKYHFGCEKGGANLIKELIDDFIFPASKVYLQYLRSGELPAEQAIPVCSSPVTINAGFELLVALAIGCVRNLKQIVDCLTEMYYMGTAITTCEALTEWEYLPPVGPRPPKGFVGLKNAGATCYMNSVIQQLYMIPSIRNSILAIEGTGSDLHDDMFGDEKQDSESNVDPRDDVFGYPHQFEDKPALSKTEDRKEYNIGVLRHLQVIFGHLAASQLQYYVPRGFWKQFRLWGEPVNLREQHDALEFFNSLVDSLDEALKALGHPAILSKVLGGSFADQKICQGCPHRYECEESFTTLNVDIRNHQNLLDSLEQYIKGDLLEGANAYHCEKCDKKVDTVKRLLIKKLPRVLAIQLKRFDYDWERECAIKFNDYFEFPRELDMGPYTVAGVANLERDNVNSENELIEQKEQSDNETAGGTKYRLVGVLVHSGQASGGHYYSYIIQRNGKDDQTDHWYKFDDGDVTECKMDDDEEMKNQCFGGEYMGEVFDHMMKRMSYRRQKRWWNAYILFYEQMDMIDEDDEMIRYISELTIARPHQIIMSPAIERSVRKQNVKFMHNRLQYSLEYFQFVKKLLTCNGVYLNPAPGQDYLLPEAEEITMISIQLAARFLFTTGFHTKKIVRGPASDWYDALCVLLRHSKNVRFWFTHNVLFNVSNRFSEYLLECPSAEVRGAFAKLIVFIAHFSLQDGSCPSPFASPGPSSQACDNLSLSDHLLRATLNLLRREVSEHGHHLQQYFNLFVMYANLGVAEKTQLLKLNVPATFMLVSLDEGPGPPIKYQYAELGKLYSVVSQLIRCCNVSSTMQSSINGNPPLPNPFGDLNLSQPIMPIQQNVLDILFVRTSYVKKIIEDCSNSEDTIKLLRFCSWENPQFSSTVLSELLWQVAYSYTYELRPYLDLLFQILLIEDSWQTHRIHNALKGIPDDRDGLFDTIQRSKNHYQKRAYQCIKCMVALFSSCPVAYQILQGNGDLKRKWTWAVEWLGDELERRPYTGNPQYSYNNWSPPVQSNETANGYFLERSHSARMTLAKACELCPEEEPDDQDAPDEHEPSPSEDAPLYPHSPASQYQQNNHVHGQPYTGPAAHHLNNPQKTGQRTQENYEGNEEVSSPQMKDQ

SMILES | log2 ratio of Biotin-Ahx-Ub-VS probe labelling (UniProt O00507) | log2 ratio of Biotin-Ahx-Ub-VS probe labelling (UniProt P51784) | log2 ratio of Biotin-Ahx-Ub-VS probe labelling (UniProt Q5T2D3) | log2 ratio of Biotin-Ahx-Ub-VS probe labelling (UniProt Q8TE49) | log2 ratio of Biotin-Ahx-Ub-VS probe labelling (UniProt Q9P2H5) | log2 ratio of Biotin-Ahx-Ub-VS probe labelling (UniProt Q9UGI0) | log2 ratio of Biotin-Ahx-Ub-VS probe labelling (YOD1)
O=C(CCl)Nc1cc(Cl)ccc1C(=O)O | 0.337 | 0.177 | -0.138 | -0.2 | -0.258 | -0.128 | 0.233
Cc1cccc(C(CNC(=O)CCl)N2CCOCC2)c1.Cl (stereo not drawn) | 0.29 | -0.0777 | -0.329 | -0.249 | -0.237 | 0.0449 | -0.28
CCN(C(=O)CCl)C1CCS(=O)(=O)C1 (stereo not drawn) | 0.545 | -0.0519 | 0.00795 | -0.222 | -0.211 | -0.289 | 0.133
COCC1C=CCCN1C(=O)CCl (stereo not drawn) | -0.284 | -0.0747 | -0.118 | -0.259 | -0.0309 | -1.01 (active) | -0.0106
O=C(CCl)NCCc1ccc2c(c1)OCCO2 | -0.489 | 0.0955 | -0.249 | -0.327 | -0.0308 | -0.256 | -0.414
Cc1n[nH]c2c1CN(C(=O)CCl)CC2 | -0.966 | -0.554 | -0.696 | -1.43 (active) | -0.801 | -1.32 (active) | -0.674
O=C(CCl)N1CCC(C(=O)N2CCCCCC2)CC1 | 0.0804 | 0.0166 | -0.255 | -0.488 | -0.287 | -0.0376 | 0.016
COc1ccc(C2CCCN2C(=O)CCl)c(OC)c1 (stereo not drawn) | 0.129 | -0.237 | -0.139 | -0.514 | -0.249 | -0.113 | -0.0199
CN1C(=O)c2ccc(NC(=O)CCl)cc2C1=O | -0.092 | -0.0657 | -0.265 | -1.43 (active) | -0.23 | -0.559 | -0.0267
O=C(CCl)Nc1cc2c(cc1Cl)OCCO2 | 0.223 | 0.121 | -0.437 | -0.908 | -0.253 | -0.402 | 0.302
CC1CCc2onc(CNC(=O)CCl)c2C1 (stereo not drawn) | 0.195 | 0.152 | -0.305 | -0.691 | -0.252 | -0.538 | 0.146
Cc1nc(CN2CCN(C(=O)CCl)CC2)cs1 | -0.246 | -0.106 | -0.213 | -0.382 | -0.401 | -0.214 | -0.111
O=C(CCl)N1CC2(CCOCC2)C1 | -0.0593 | 0.164 | -0.249 | -0.469 | -0.109 | -0.328 | -0.131
CC1CN(c2ccc(NC(=O)CCl)cc2)CC(C)O1 (stereo not drawn) | -0.0662 | 0.0387 | -0.298 | -0.392 | -0.0224 | -0.221 | -0.123
C#Cc1cccc(NC(=O)CCl)c1 | 0.0122 | -0.102 | -0.121 | -0.872 | -0.252 | -1.01 (active) | 0.0347
N#Cc1ccc(CNC(=O)CCl)cc1 | -0.0509 | -0.059 | -0.00706 | -0.236 | -0.0879 | -0.592 | -0.136
CCc1c[nH]c(CNC(=O)CCl)n1.Cl | -0.772 | -0.123 | -0.363 | -0.324 | -0.147 | -0.736 | -0.491
Cc1nc(-c2cccc(NC(=O)CCl)c2)cs1 | -0.692 | -0.269 | -0.317 | -0.655 | -0.193 | -1.43 (active) | -0.369
Cc1ccc(CN(CCO)C(=O)CCl)cc1 | -0.468 | -0.204 | -0.439 | -0.837 | -0.351 | -1.16 (active) | -0.163

Source: the supplement of paper PMC11732987, “Enantioselective OTUD7B fragment discovery through chemoproteomics screening and high-throughput optimisation” (Communications Chemistry, 2025)
